Records with an inconclusive call do not appear. Entries that show only a call come without a potency. Calls of active or inactive are those of the source. Calls follow the shape of the dose curve; as a rule, active = well fitted curve in the direction sought with a large enough effect; inconclusive = small, poorly fitted or top-dose-only effect, or another doubt; inactive = no such curve, though single readings can be large; an effect the other way counts as inactive or inconclusive.
How the values were obtained:
[1] = target: Thioredoxin reductase 1, cytoplasmic (Rattus norvegicus) (UniProt O89049); test: qHTS Assay for Inhibitors of Mammalian Selenoprotein Thioredoxin Reductase 1 (TrxR1) (AID 488773); conditions: Potency: inhibition; also: nearly all actives have a fitted effect of over 40% in size; also: potency is read from the fitted curve at half-maximal effect
Summary of the method: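 Inhibition is scored from the loss of NADPH fluorescence between first and last reads of an 8-min kinetic run. Selenite (400 uM) was the substrate, added after 15 min compound preincubation at room temperature.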

[2] = target: Flap endonuclease 1 (Homo sapiens) (UniProt P39748); test: qHTS Validation Assay for the Inhibitors of Human Flap endonuclease 1 (FEN1) (AID 488816)
Summary of the method: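 Enzyme reagent 10 nM; cpds pinned; 15 min RT preinc.; substrate 50 nM final; reads t=0 and 15 min; no-enzyme buffer wells as neg. control; normalized data, 4-parameter Hill fit.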

[3] = target: M-phase phosphoprotein 8 (Homo sapiens) (UniProt Q99549); test: qHTS Validation Assay for Inhibitors for MPP8 Chromodomain Interactions with Methylated Histone Tails (AID 488949); also: nearly all actives have a fitted effect of over 55% in size; also: potency is read from the fitted curve at half-maximal effect
Summary of the method: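 Chemiluminescent proximity assay: histidine-tag capture via nickel acceptor beads, biotin peptide via streptavidin donor beads. Protein and peptide each at 50 nM, pH 7.4, with 30 min incubations at room temperature for complex formation, compound exposure and bead binding.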

[4] = target: Chromobox protein homolog 1 (Homo sapiens) (UniProt P83916); test: qHTS Validation Assay for Inhibitors of HP1-beta Chromodomain Interactions with Methylated Histone Tails (AID 488953); also: nearly all actives have a fitted effect of over 50% in size; also: potency is read from the fitted curve at half-maximal effect
Summary of the method: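 Disruption of preformed HP1-beta:H3K9me3 peptide complexes (both 50 nM, PBS pH 7.4 with 0.01% Tween-20) is measured by AlphaScreen after 30 min compound exposure at room temperature, using streptavidin donor and nickel chelate acceptor beads at 10 ug/mL final.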

[5] = target: Transient receptor potential cation channel subfamily V member 1 (Homo sapiens) (UniProt Q8NER1); test: HTS Assay for Compounds that Act as Enhancers of the Vanilloid Receptor 1 (AID 488979)
Summary of the method: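 TRPV1 cells loaded with Fluo-8 calcium dye; compound added and Ca2+ signal (ex 480/em 520 nm) followed 3 min, then capsaicin at EC20 added and read 2 more min to detect enhancement.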

[6] = target: D(1A) dopamine receptor (Homo sapiens) (UniProt P21728); test: HTS Assay for Allosteric Agonists of the Human D1 Dopamine Receptor: Primary Screen for Agonists (AID 488981)
Summary of the method: (§1)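 Tetracycline-induced HEK293 Trex D1 cells with forced coupling to calcium, loaded with no-wash calcium dye; kinetic fluorescence read 180 s after compound addition for agonism, then a further 180 s after an EC20 dopamine challenge for potentiation.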

[7] = target: D(1A) dopamine receptor (Homo sapiens) (UniProt P21728); test: HTS Assay for Allosteric Agonists of the Human D1 Dopamine Receptor: Primary Screen for Potentiators (AID 488982)
Summary of the method: as §1

[8] = target: D(1A) dopamine receptor (Homo sapiens) (UniProt P21728); test: HTS Assay for Allosteric Agonists of the Human D1 Dopamine Receptor: Primary Screen for Antagonists (AID 488983);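 also: calcium flux response to an EC80 dopamine challenge measured with no-wash dye; nearly all actives have a fitted effect of over 65% in size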; also: potency is read from the fitted curve at half-maximal effect
Summary of the method: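 Kinetic fluorescence at 1 cycle/sec tracked intracellular calcium in force-coupled, tetracycline-inducible HEK293 T-REx D1 cells. Loss of response to an EC80 dopamine dose, given 180 s after compound, marked antagonists.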

[9] = target: Methanococcus maripaludis chaperonin (MmCpn) (UniProt Q6LX38); test: High-Throughput Screening for Modulators of Cytosolic Chaperonin Activity: MmCpn Primary Screen (AID 488978)
Summary of the method: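 HTRF readout (320 nm excitation, 590/665 nm emission) of ADP generated by 50 nM MmCpn hydrolysing 30 uM ATP during 10 min at 37C; compound preincubated 5 min RT.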

[10] = target: Thyrotropin receptor (Homo sapiens) (UniProt P16473); test: qHTS Assay for Antagonists of the Thyroid Stimulating Hormone Receptor (AID 488980); also: series mostly up to about 58 µM
Summary of the method: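 Inhibition of TSH-stimulated cAMP accumulation was quantified by homogeneous time-resolved FRET in TSHR-transfected HEK293 cells. Agonist: TSH, 4 nM final (EC80).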

Sequence of Thioredoxin reductase 1, cytoplasmic (Rattus norvegicus) (O89049 whole entry, looked up): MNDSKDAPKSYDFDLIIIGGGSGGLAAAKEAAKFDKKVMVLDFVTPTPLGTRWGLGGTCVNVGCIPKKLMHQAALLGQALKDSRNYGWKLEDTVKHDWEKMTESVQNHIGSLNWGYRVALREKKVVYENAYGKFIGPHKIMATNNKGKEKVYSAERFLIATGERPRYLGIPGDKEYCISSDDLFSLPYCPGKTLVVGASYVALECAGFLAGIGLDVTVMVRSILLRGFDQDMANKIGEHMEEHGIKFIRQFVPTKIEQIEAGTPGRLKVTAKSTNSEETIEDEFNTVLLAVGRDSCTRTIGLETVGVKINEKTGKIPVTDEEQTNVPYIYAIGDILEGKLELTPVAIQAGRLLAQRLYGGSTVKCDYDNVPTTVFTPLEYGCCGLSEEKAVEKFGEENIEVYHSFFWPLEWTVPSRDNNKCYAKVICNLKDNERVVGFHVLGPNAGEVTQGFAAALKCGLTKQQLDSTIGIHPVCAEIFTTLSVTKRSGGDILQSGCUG
Sequence of Methanococcus maripaludis chaperonin (MmCpn) (Q6LX38 1-543): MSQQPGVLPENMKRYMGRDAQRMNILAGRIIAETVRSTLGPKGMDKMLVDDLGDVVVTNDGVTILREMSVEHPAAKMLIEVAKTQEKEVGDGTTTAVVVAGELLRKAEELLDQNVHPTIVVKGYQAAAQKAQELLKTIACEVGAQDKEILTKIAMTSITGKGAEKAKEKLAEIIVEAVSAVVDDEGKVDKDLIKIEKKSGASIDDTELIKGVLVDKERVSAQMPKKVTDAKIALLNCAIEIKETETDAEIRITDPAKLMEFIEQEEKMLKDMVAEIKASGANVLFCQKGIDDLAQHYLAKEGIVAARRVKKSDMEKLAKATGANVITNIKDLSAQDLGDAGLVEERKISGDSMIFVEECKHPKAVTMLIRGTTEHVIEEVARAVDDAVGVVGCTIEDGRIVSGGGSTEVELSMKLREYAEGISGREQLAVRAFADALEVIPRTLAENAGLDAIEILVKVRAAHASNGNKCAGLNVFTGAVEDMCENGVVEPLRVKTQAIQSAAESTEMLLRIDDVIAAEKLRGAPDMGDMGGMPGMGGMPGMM
Sequence of Chromobox protein homolog 1 (Homo sapiens) (P83916 whole entry, looked up): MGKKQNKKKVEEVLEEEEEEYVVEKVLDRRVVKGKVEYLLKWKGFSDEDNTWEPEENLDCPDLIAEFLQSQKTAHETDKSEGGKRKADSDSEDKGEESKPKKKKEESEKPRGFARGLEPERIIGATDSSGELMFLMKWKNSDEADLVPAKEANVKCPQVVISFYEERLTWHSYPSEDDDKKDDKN
Sequence of Flap endonuclease 1 (Homo sapiens) (P39748 whole entry, looked up): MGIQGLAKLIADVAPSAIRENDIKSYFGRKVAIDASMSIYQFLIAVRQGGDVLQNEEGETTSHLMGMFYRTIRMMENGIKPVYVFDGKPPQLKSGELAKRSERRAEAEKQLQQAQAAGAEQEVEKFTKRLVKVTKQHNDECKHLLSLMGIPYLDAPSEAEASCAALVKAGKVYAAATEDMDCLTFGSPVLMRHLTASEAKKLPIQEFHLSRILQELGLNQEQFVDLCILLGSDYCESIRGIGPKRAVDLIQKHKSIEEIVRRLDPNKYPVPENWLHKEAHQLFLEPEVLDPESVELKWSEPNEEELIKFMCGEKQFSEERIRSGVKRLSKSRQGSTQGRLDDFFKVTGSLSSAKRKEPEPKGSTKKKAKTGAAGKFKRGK
Sequence of Transient receptor potential cation channel subfamily V member 1 (Homo sapiens) (Q8NER1 whole entry, looked up): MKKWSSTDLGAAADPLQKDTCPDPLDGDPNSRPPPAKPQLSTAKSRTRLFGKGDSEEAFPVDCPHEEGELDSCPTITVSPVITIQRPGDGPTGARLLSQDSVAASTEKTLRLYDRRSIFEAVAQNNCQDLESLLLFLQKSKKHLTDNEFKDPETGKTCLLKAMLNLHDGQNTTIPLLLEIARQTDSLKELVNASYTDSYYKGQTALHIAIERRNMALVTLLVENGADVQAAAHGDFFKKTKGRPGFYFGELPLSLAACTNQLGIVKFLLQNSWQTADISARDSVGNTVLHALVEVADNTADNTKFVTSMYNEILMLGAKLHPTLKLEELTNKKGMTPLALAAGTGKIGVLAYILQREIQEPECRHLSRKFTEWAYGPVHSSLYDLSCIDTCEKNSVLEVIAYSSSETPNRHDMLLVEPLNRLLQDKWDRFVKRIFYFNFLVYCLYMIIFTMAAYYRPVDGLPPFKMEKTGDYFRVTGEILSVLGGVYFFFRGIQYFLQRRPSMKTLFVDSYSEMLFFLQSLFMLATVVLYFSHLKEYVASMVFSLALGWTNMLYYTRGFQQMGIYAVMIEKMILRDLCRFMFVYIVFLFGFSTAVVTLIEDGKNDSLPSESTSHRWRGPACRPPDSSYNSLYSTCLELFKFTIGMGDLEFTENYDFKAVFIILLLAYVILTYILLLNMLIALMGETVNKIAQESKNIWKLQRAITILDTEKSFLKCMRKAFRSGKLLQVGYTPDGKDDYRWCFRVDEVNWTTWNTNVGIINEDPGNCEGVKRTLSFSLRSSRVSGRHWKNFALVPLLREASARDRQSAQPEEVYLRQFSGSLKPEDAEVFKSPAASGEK
Sequence of D(1A) dopamine receptor (Homo sapiens) (P21728 whole entry, looked up): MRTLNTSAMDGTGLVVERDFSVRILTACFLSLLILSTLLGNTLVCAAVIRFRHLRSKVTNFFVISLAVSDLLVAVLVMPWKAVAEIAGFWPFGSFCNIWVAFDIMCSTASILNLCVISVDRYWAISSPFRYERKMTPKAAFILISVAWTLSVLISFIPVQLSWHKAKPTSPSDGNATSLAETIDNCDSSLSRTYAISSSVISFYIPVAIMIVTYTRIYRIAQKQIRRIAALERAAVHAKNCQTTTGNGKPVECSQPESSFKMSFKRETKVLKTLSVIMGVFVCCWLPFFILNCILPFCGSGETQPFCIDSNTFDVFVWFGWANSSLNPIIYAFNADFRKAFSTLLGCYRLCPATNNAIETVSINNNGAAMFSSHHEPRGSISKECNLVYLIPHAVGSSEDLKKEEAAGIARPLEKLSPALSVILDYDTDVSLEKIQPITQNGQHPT
Sequence of Thyrotropin receptor (Homo sapiens) (P16473 whole entry, looked up): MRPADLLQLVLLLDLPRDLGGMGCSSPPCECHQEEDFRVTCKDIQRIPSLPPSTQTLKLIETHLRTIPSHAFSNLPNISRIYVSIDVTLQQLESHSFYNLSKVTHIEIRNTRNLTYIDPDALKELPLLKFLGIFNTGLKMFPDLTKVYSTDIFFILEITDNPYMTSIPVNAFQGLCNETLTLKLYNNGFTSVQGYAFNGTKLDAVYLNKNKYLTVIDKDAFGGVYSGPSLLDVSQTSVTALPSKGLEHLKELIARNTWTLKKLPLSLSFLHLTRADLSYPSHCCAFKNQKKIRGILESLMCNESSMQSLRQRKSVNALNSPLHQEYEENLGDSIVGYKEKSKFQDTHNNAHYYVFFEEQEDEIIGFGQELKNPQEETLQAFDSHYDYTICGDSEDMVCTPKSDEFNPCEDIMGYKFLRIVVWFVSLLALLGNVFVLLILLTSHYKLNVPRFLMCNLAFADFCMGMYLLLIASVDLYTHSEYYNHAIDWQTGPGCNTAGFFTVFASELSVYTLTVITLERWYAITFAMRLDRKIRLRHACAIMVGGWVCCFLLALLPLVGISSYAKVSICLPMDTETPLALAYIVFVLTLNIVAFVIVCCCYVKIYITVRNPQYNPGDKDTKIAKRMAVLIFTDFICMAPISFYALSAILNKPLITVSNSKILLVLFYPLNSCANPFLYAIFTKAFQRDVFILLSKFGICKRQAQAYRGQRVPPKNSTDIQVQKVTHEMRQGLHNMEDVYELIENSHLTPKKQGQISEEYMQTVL
Sequence of M-phase phosphoprotein 8 (Homo sapiens) (Q99549 whole entry, looked up): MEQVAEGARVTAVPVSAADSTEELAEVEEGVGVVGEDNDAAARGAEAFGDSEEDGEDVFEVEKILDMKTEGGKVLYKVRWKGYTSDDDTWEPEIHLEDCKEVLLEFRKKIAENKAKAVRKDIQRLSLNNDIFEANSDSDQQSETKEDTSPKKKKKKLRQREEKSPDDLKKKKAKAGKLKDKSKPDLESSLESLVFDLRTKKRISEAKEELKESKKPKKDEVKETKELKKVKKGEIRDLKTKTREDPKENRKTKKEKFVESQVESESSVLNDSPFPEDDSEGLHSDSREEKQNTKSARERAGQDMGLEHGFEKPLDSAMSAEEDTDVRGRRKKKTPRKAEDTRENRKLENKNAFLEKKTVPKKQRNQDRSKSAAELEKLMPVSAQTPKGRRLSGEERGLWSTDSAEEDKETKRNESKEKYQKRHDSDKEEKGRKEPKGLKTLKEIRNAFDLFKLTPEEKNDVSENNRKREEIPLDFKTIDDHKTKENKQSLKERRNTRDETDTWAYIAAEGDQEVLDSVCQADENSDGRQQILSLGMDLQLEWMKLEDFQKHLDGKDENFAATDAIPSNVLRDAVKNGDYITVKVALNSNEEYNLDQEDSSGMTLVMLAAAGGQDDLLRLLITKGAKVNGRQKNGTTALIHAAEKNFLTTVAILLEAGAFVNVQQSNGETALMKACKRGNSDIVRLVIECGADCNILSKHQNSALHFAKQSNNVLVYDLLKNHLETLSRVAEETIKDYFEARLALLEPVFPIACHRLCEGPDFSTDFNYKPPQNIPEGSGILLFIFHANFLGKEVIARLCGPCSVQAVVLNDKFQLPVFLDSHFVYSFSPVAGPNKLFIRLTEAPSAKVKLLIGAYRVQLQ

Compound	Potency [1]	Potency [2]	Potency [3]	Potency [4]	outcome [5]	Potency [6]	Potency [7]	Potency [8]	outcome [9]	outcome [10]
NC(=O)N1c2ccccc2C=Cc2ccccc21	inactive	inactive	inactive	inactive	inactive	inactive	inactive	inactive		
Cc1cccc(C)c1NC(=O)C(C)N (centres undefined)	inactive	inactive	inactive	inactive		inactive	inactive	inactive	inactive	
CCN1CCc2nc(N)oc2CC1	29.9 µM (active)	inactive	inactive	inactive		inactive	inactive	inactive	inactive	inactive
O=C(O)CN(CCN(CC(=O)O)CC(=O)O)CCN(CC(=O)O)CC(=O)O	inactive	inactive	inactive	inactive	inactive	inactive	inactive	inactive		
CN1C(=O)CC[C@H]1c1cccnc1	inactive	inactive	inactive	inactive		inactive	inactive	inactive	inactive	
CCO/C([O-])=N/c1c[n+](N2CCOCC2)no1	inactive	inactive	inactive	inactive	inactive	inactive	inactive	inactive		inactive
CCCCNc1c(C(=O)OCC)c(C)nc2c1cnn2CC	inactive	inactive	inactive	inactive	inactive	inactive	inactive			inactive
C#CCN(C)CCCOc1ccc(Cl)cc1Cl	inactive	inactive	inactive	inactive	inactive	inactive	inactive	inactive		
CC(C)(C)NCC(O)c1cc(O)cc(O)c1 (centres undefined)	inactive	inactive	inactive	inactive		inactive	inactive	inactive	inactive	inactive
CCCCNC(=O)NS(=O)(=O)c1ccc(C)cc1	inactive	inactive	inactive	inactive		inactive	inactive	inactive	inactive	
O=c1[nH]c(=O)n([C@H]2C[C@H](O)[C@@H](CO)O2)cc1Br	inactive	inactive	inactive	inactive		inactive	inactive	inactive		inactive
C[C@]12CC[C@@H]3c4ccc(O)cc4C[C@@H](CCCCCCCCCS(=O)CCCC(F)(F)C(F)(F)F)[C@H]3[C@@H]1CC[C@@H]2O (some centres undefined)	inactive	inactive	inactive	inactive		inactive	inactive	inactive	inactive	
CCN(CC)CCNC(=O)c1cc(S(C)(=O)=O)ccc1OC	inactive	inactive	inactive	inactive		inactive	inactive	inactive	inactive	inactive
Cc1ccc(S(=O)(=O)NC(=O)NN2CCCCCC2)cc1	inactive	inactive	inactive	inactive		inactive	inactive	inactive		inactive
NC(=O)c1cn(Cc2c(F)cccc2F)nn1	inactive	inactive	inactive	0.006 µM (active)		inactive	inactive	inactive	inactive	
O=C1NCN(c2ccccc2)C12CCN(CCCC(c1ccc(F)cc1)c1ccc(F)cc1)CC2	inactive	inactive	14.1 µM (active)	39.8 µM (active)		inactive	inactive			inactive
Cc1nc2c([nH]1)c(=O)n(C)c(=O)n2Cc1ccco1	inactive	inactive	inactive	inactive		inactive	inactive	inactive	inactive	
CC(=O)[C@@]1(O)CC[C@H]2[C@@H]3CCC4=CC(=O)CC[C@]4(C)[C@H]3CC[C@@]21C	inactive	inactive	inactive	inactive		inactive	inactive	inactive	inactive	

Compound	Potency [1]	Potency [2]	Potency [3]	Potency [4]	outcome [5]	Potency [6]	Potency [7]	Potency [8]	outcome [9]	outcome [10]
CCCCNc1ccc(C(=O)OCCN(C)C)cc1	inactive	inactive	inactive	inactive		inactive	inactive	inactive	inactive	inactive
CCCCCCCC/C=C\CCCCCCCC(=O)NCc1ccc(O)c(OC)c1	inactive	inactive	inactive	inactive		inactive		inactive	inactive	
Cc1ccc(=O)n(-c2ccccc2)c1	inactive	inactive	inactive	inactive	inactive	inactive	inactive	inactive		inactive
CCN(CC)CCCN(c1ccccc1)C1Cc2ccccc2C1	inactive	inactive	inactive	inactive		inactive	inactive		inactive	
CCc1cccc(N(C)C(N)=Nc2cccc3ccccc23)c1	inactive	inactive	inactive	0.0075 µM (active)			inactive	inactive	inactive	inactive
CC(C)NNC(=O)c1ccncc1	inactive	inactive	inactive	inactive	inactive	inactive	inactive	inactive		inactive
CCCOc1ccccc1-c1nc2n[nH]nc2c(=O)[nH]1	inactive	inactive	inactive	inactive	inactive	inactive	inactive	inactive		inactive
COc1cc(C(=O)OCCCN2CCCN(CCCOC(=O)c3cc(OC)c(OC)c(OC)c3)CC2)cc(OC)c1OC	inactive	inactive	inactive		inactive	inactive	inactive	inactive	inactive	inactive
NC(Cc1ccc(Cl)cc1)C(=O)O (centres undefined)	inactive	inactive	inactive			inactive	inactive	inactive	inactive	inactive
CC(C(=O)O)c1ccc(CC2CCCC2=O)cc1 (centres undefined)	inactive	inactive	inactive		inactive	inactive	inactive	inactive	inactive	inactive
CC1=NS(=O)(=O)c2cc(Cl)ccc2N1	inactive	inactive	inactive	inactive		inactive		inactive		inactive
FC(F)(F)c1ccccc1-n1ccnc1	inactive	inactive	inactive			inactive	inactive	inactive		
CC(C)(C)c1ccc(C(=O)CCCN2CCC(OC(c3ccccc3)c3ccccc3)CC2)cc1	inactive	inactive	inactive			inactive			inactive	
CO[C@@]1(NC(=O)CSCC#N)C(=O)N2C(C(=O)O)=C(CSc3nnnn3C)CS[C@@H]21	21.2 µM (active)	inactive	inactive			inactive	inactive	inactive	inactive	
CN1CCN(CC(=O)N2c3ccccc3C(=O)Nc3cccnc32)CC1	inactive	inactive	inactive		inactive	inactive		inactive	inactive	inactive
C[C@@H](O)[C@H]1C(=O)N2C(C(=O)O)=C(SCCN=CN)C[C@H]12	inactive	inactive	inactive	inactive		inactive	inactive	inactive		
CCC(=O)c1ccc2c(c1)N(CCCN(C)C)c1ccccc1S2	inactive	inactive	inactive			inactive	inactive	0.891 µM (active)	inactive	
CCOC(=O)C1=C(C)NC(C)=C(C(=O)OC)C1c1cccc([N+](=O)[O-])c1 (centres undefined)	inactive	inactive	inactive		inactive	inactive				inactive
